Compound activity deposited in PubChem BioAssay by National Center for Advancing Translational Sciences (NCATS).
Pf growth 48h – inhibits P. falciparum growth in the first generation, 48 h | 5.9% of 310,000 active | Potency, µM (highest dose often 28.7 µM), without a hit: top-dose activity change, negative = inhibition, most hits filed as inhibitors | P. falciparum luciferase growth in erythrocytes, 48 h; also: potency is read from the fitted curve at half-maximal effect
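Here the parasites carry a stable luciferase gene and grow inside erythrocytes in Albumax-based RPMI medium with compound for one erythrocytic cycle. Activity is scored as loss of luminescent signal.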
HCV inh – blocks hepatitis C virus. 3.4% of 340,000 active. Huh7.5.1 HCVcc-Cre infection, luciferase reporter, 44 h. AID 651820. Potency, µM (titrated, usually from 41.8 µM), for inactives: at the highest dose activity change, negative = inhibition, most hits filed as inhibitors; also: potency is read from the fitted curve at half-maximal effect
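1,000 cells/well; 4 h culture; + compound; + HCVcc-Cre (~0.5 moi); 44 h; luciferase substrate, RT 15 min; read 15 sec.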
Pf growth 96h – P. falciparum growth inhibition at 96 hour, primary screen for plastid delayed-death inhibitors; P. falciparum luciferase reporter growth, 96 h; Potency, µM (doses to about 28.7 µM), inactives show top-dose activity change, negative = inhibition, hits mostly inhibitors; 6.9% of 320,000 active; AID 504834; also: potency is read from the fitted curve at half-maximal effect
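Cell-based qHTS: luciferase-tagged P. falciparum in erythrocytes (2% hematocrit, 0.05% parasitemia final) incubated with compounds for 96 hours, 37 C, 5% CO2; luciferase detection reagent then added and luminescence measured.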
HCMV inh – human cytomegalovirus inhibition; HFF cells, HCMV-luciferase reporter, 72 h; active compounds read low; activity change, negative = inhibition, % at 57.5 µM; 4.5% of 410,000 active; in the data active = activity change below about -60%; inconclusive = no clear call, values can overlap the other calls; inactive = above about -39%
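Screen run at 2 compound doses on HFFs infected with reporter HCMV, MOI 1 PFU/cell. Luciferase activity from cell lysates at 72 h post infection gave inhibition relative to buffer-only and Salinomycin wells.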
Numbers without * were called inactive; ? = inconclusive; / = no result shown; [ ] = another dose, or the depositor's remark. Rows were chosen to be rich in hits. Some 13% of all compounds tested hit in one or more screens of this group. Unless noted, calls follow the shape of the dose curve; as a rule, active = well fitted inhibition curve with a large enough effect; inconclusive = small, poorly fitted or top-dose-only effect, or another doubt; inactive = no such curve, though single readings can be large or run the other way. % is scaled to controls: 0 for no effect and ±100 for the full control effect.

SMILES	Pf growth 48h	HCV inh	Pf growth 96h	HCMV inh
O=C1CC(c2nc3ccccc3n2CCC2CCCCC2)CN1c1ccccc1Cl (configuration not stated)	/	/	/	-1
CCOC(=O)c1cc(S(=O)(=O)N2CCN(c3cc(Cl)ccc3C)CC2)[nH]n1	/	/	/	12
Cc1cc(O)c2c(C)c(CC(=O)NCc3ccccc3Cl)c(=O)oc2c1	/	/	/	-4
c1ccc2nc(-c3nc4ccccc4[nH]3)ccc2c1	30%	-3%	/	42
Cn1c(-c2ccc(N)cc2)nc2ccccc21	61%	-27%	322%	68
CCOc1ccc(-n2c(Cc3cc(=O)[nH]c(=O)[nH]3)nnc2SC(C)C(=O)OC)cc1 (configuration not stated)	/	/	9.3µM*	?
CCc1ccccc1NC(=S)N(CCN1CCOCC1)Cc1ccccc1F	-22%	6%	10µM*	-8
CC(=O)c1ccc(NC(=O)c2c3c(nc4ccccc24)C(=O)N(C2CCCCC2)C3)cc1	/	/	/	-2
Cc1ccc(C)c(NC(=O)C(Cc2ccccc2)N2Cc3ccccc3C2=O)c1 (configuration not stated)	/	/	/	-90*
NNC(=O)c1oc2nc(-c3ccc(Cl)cc3)cc(-c3ccccc3)c2c1N	4.1µM*	3%	2.6µM*	?
O=C(CNC(=O)c1ccc(F)cc1)OCc1cc(=O)n2nc(C3CC3)sc2n1	/	/	/	9
C=CCOc1ccc(C2C(C#N)=C(N)N(Nc3ccccc3)C3=C2C(=O)CCC3)cc1OC (configuration not stated)	8.3µM*	?	4.7µM*	-7
CCN(CC)c1ccc(NC(=O)CN2C(=O)CSc3ncccc32)c(C)c1	/	3.5µM*	?	-86*
CC(=O)N1N=C(c2cccc([N+](=O)[O-])c2)OC1c1ccc(Cl)cc1Cl (configuration not stated)	-19%	10µM*	?	30
O=C(c1ccccc1)c1nn(-c2ccccc2)c2nnc(Cc3ccccc3)c(=O)n12	10µM*	?	10µM*	12
COc1ccc(C(=O)/C(C#N)=N/Nc2ccc([N+](=O)[O-])cc2)cc1	13µM*	1.6µM*	?	-114*
O=C(c1ccco1)N1CCN(C(=O)c2cc(-c3ccccc3)nc3ccccc23)CC1	-18%	-4%	87%	69
O=[N+]([O-])c1cc(F)c2cccnc2c1O	0%	-24%	?	36
Cc1ccc(S(=O)(=O)CC(=O)N(CCCN2CCOCC2)c2nc3c(F)cccc3s2)cc1	19%	2%	32%	17
Cc1ccc2c(c1)C(c1ccccc1)N(C(=O)c1ccc(OC(C)C)cc1)CC(=O)N2 (configuration not stated)	/	/	/	15
O=C(Nc1cccc(/C=C/c2ccccn2)c1)c1cc(Cl)ccn1	107%	5µM*	81%	68
O=C(NCc1ccncc1)c1ccc(-c2ccc(F)c(F)c2)c2ccoc12	/	/	/	-73*
CC(C)(C)C(=O)Nc1ccc(C(=O)OC2CCCCC2)cc1	128%	?	/	/
COc1cccc(CNC(=O)[C@H]2[C@H](CO)[C@H]3Cn4c(cccc4=O)[C@@H]2N3C(=O)C2CC2)c1	/	/	/	-20
Cc1cccc(-n2c(C)nc3cc(C(=O)NCC4CCCO4)ccc32)c1 (configuration not stated)	5%	7%	?	-64*
SMILES	Pf growth 48h	HCV inh	Pf growth 96h	HCMV inh
CN1C(=O)Cc2cc(S(=O)(=O)NCc3ccc(Cl)cc3)ccc21	/	/	/	26
ON=C1c2ccccc2-c2cc(Br)ccc21	/	?	/	-64*
COc1cc(C(=O)NNC(=O)c2ccc3ccccc3n2)cc(OC)c1OC	?	?	-73%	46
CCN(CC(=O)Nc1cc(S(=O)(=O)N2CCCCC2)ccc1C)Cc1ccccc1	?	?	12µM*	-25
COc1cccc(-c2nc(Oc3cc(C)cc(C)c3)c3ccccc3n2)c1O	30%	6%	-6%	/
Cc1cccn2c(=O)c3cc(C(=O)NCCc4ccc(S(N)(=O)=O)cc4)n(C)c3nc12	/	/	/	-3
Cc1cc(C(C)(C)C)cc(C)c1CCNC(=O)c1c(C)noc1C	13µM*	11µM*	8.3µM*	?
Cc1cccc(Cn2ccc(-c3ccc(Cl)cc3)c(C#N)c2=O)c1	30%	-6%	37%	-38
Cc1cccc(CCNC(=O)c2cnc3c(C)cccn3c2=O)c1	/	/	/	87
O=C(NCc1ccco1)c1ccc(Cl)c(S(=O)(=O)N2CCOCC2)c1	2.3µM*	6%	/	6
CCc1c(C)c2ccc(O)c(CN3CCCC3)c2oc1=O	?	-1%	12µM*	35
COc1cc2c(cc1NC(=O)c1ccccc1C)n(C)c(=O)n2C	/	/	/	8
O=C(c1cc(COc2ccc3ncccc3c2)on1)N1CCCC1	37%	7.1µM*	?	?
Cc1cc(C)c2sc(N(CCCN(C)C)C(=O)c3ccc(Br)s3)nc2c1	?	13µM*	?	-39
CC1(C)CC(N2CCCC2)=CC(=[N+]2CCCCCC2)C1	?	?	-20%	-98*
COc1cc(C(=O)Nc2nc3ccccc3[nH]2)cc(OC)c1OC	?	-25%	9.3µM*	59
O=C(Nc1ccc2oc(-c3cccnc3)nc2c1)c1ccc(-c2cccc(OC(F)(F)F)c2)o1	/	/	/	-82*
Cc1ccc(S(=O)(=O)N2CCOCC2)cc1NC(=O)CN1CCC(Cc2ccccc2)CC1	13µM*	?	3.7µM*	-33
CCn1c(O)c(N=Nc2ccc(S(=O)(=O)N3CCOCC3)cc2)c(=O)n(CC)c1=S	1%	7%	23%	-11
CCC(Cn1nnc2ccccc2c1=O)NC(=O)Nc1ccc(C)cc1C (configuration not stated)	/	/	/	1
COc1ccc(-c2noc(CN(C(=O)c3ccc(C)cc3C)C(C)C)n2)cc1	/	/	/	-4
Cc1ccc(-n2nc(C)c(C(=O)Nc3cccc(C(=O)NC4CC4)c3)n2)c(C)c1	?	11µM*	15µM*	?
COc1ccccc1N1CCN(C(=O)c2ccc(COc3cccc4c3OC(C)(C)C4)cc2)CC1	10µM*	?	?	-17
CC(=O)c1ccc(NC(=O)Cn2c(=O)cc(C)c3c(C)nn(-c4cccc(F)c4)c32)cc1	/	/	/	4
CCCNC(=O)c1ccc2c(c1)C1C3CCC(C3)C1C(c1ccccc1)N2 (configuration not stated)	9.3µM*	?	/	?
CCOC(=O)c1c(C)n(C)c2ccc(O)cc12	-13%	/	?	-2
Cc1cc(C)c[n+](CC(=O)c2ccc(-c3ccccc3)cc2)c1	?	?	15µM*	-77*
COc1ccc2nc3sc(C(=O)N4CCN(C)CC4)cc3cc2c1	19%	9%	1%	34
